For some assays here: Results with a measured potency or affinity are listed apart. The source made the active and inactive calls.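 The calls were made as follows, unless noted: active = primary screen hit whose calcium fluorescence ratio, in both repeats, exceeds the weak agonist control mean by 3 SD; inactive = the rest.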

7 compounds from PubChem BioAssay can be followed below.

Test [1] relates to TRPC4 beta (transient receptor potential cation channel C4), mouse. Nature of the test: activators of mouse TRPC4 channel, confirmation, cell-based, Fluo4 calcium, HEK293 TRPC4beta/mu-opioid, duplicates, 10 µM (AID 2426;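 active = fluorescence ratio normalized to control raised more than 50% in primary screen plus both repeat runs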). To be noted: Fluo4 calcium fluorescence, at 10 µM; stronger effect = higher value.
Test [2] has as its system transient receptor potential cation channel C4 beta (TRPC4), mouse. Nature of the test: activators of mouse TRPC4 channel, confirmation, cell-based, second round, Fluo4, HEK293 TRPC4beta/mu-opioid, 1 µM (AID 2461;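 active = primary screen active and over 50% activation in each of two duplicate runs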). To be noted: Fluo4 calcium fluorescence, at 1 µM; stronger effect = higher value.
Test [3] has as its system TRPC4 (transient receptor potential cation channel C4 beta), mouse. Nature of the test: positive allosteric modulators of mouse TRPC4, confirmation, cell-based, second round, Fluo-4, HEK293 TRPC4beta/mu-opioid, 1 µM (AID 2554;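 active = primary screen hit whose fluorescence ratio, in both repeats, exceeds the weak agonist control mean by 3 SD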). To be noted: DAMGO EC20, Fluo-4 calcium flux, at 1 µM; stronger effect = higher value. On the technique in general: A change in cytosolic calcium serves as a functional read-out for many receptors and channels.

Test [4] deals with TRPC4 beta (transient receptor potential cation channel C4), mouse. Nature of the test: positive allosteric modulators of mouse TRPC4, confirmation, cell-based, Fluo-4, HEK293 TRPC4beta/mu-opioid (AID 2555). To be noted: DAMGO EC20, Fluo-4 calcium flux, at 10 µM; stronger effect = higher value.
Test [5] concerns the target Short transient receptor potential channel 4 (Mus musculus) (UniProt Q9QUQ5). Put plainly: inhibitors of mouse TRPC4 channel, confirmation, cell-based, Fluo4, HEK293 TRPC4beta/mu-opioid (AID 2636;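 active = calcium signal cut by more than 3 SD below the full-agonist control yet still positive, in both repeats and the earlier primary screen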). To be noted: DAMGO, Fluo4 calcium flux, at 10 µM; stronger effect = higher value.
Test [6] shares this target. Put plainly: inhibitors of mouse TRPC4 channel, confirmation, cell-based, second round, Fluo4, HEK293 TRPC4beta/mu-opioid, 1 µM (AID 2637;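 active = calcium signal ratio cut to more than 3 SD under the fully stimulated control mean yet still positive, in both repeats and the primary screen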). To be noted: Fluo4 calcium flux, DAMGO, at 1 µM; stronger effect = higher value.
Test [7] has the same target. Put plainly: mouse TRPC4 channel activators, dose response, cell-based, HEK293 TRPC4/mu-opioid, Fluo-4 calcium (AID 434937;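 active = primary screen activator hit with a dose response curve and TRPC4 channel activation at any tested dose; inactive = no activation, no dose response, or not a primary hit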).
Test [8] has the same target. Put plainly: TRPC4 positive allosteric modulators, dose response, cell-based, HEK293 TRPC4/mu-opioid, Fluo-4 calcium, EC20 DAMGO (AID 434941;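 active = earlier screen potentiator hit that boosts the TRPC4 ion channel at some dose, with a dose response; inactive = no potentiation, no dose response, or not a prior hit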;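 also: calcium entry triggered by an EC20 dose of DAMGO at the co-expressed mu-opioid receptor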).
Test [9] shares this target. Nature of the test: mouse TRPC4 channel inhibitors, dose response, cell-based, HEK293 TRPC4/mu-opioid, Fluo-4 calcium (AID 434942;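 active = primary screen inhibitor hit that blocks the TRPC4 channel at some tested dose, yielding a dose curve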).
The target in test [10] is Short transient receptor potential channel 6 (Mus musculus) (UniProt Q61143). Put plainly: inhibition of mouse TRPC6 channel, confirmation, selectivity assay for TRPC4 inhibitor project, cell-based, HEK293, membrane potential dye, duplicate (AID 434948;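 active = active in primary screen and both duplicates, each dropping signal beyond three positive-control SD with fluorescence still positive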). To be noted: HEK293 TRPC6, membrane potential dye fluorescence, at 10 µM, stimulated with maximal-effect acetylcholine; stronger effect = higher value.

Test [11] shares this target. Nature of the test: activation of mouse TRPC6 channel, confirmation, selectivity assay for TRPC4 activator project, cell-based, HEK293, membrane potential dye, duplicate (AID 434950;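 active = membrane potential signal rise above negative control mean plus 3 SD in both duplicates, also active in the earlier TRPC4 screen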). To be noted: HEK293 TRPC6, membrane potential fluorescence, at 10 µM; stronger effect = higher value.
The target is the same in test [12]. Nature of the test: TRPC6 potentiation by TRPC4 potentiator hits, confirmation, selectivity assay for TRPC4 potentiator project, HEK293 cells, membrane potential dye, duplicate (AID 434952;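 active = compound raising the membrane signal above positive-control mean plus 3 SD in both repeats, and a primary screen hit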). To be noted: HEK293 TRPC6, membrane potential dye fluorescence, at 10 µM, maximal acetylcholine added after compound; stronger effect = higher value.
Test [13] concerns the target Short transient receptor potential channel 4 (Mus musculus) (UniProt Q9QUQ5). Put plainly: calcium flux activators in TRPC4/5HT1a cells, counter-screen for TRPC4 activator project, cell-based, second counter screen, HEK293 TRPC4/5HT1a, Fluo-4 (AID 434977;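 active = calcium signal rise above buffer-control mean plus 5 SD in both duplicates, and also a hit in the primary screen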). To be noted: Fluo-4 calcium flux, at 10 µM; stronger effect = higher value.
Test [14] is described as follows: calcium flux inhibitors in TRPC4/5HT1a cells, confirmation, counter-screen for TRPC4 inhibitor project, cell-based, second counter screen, HEK293 TRPC4/5HT1a, Fluo-4 (AID 434978;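 active = primary screen active whose calcium signal fell more than 3 SD beyond the full-serotonin control mean in both duplicate plates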;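 also: serotonin given first at submaximal then at maximal dose after compound preincubation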). To be noted: Fluo-4 calcium flux, at 10 µM, serotonin added to trigger calcium flux; stronger effect = higher value.
Test [15] has as its system TRPC4 (mouse), co-expressed with 5HT1a in HEK293. Put plainly: calcium flux potentiators in TRPC4/5HT1a cells, confirmation, counter-screen for TRPC4 potentiator project, cell-based, second counter screen, HEK293 TRPC4/5HT1a, Fluo-4 (AID 434979;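 active = signal rise over 3 SD above mean of control wells given weak agonist, in both repeats and first screen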). To be noted: Fluo-4 calcium flux, at 10 µM, serotonin added at its EC20 dose; stronger effect = higher value.
A short description of test [16]: calcium flux activation in mu-opioid HEK293 cells, confirmation, counter-screen for TRPC4 activator project, cell-based, HEK293 mu-opioid receptor line (AID 449723;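 active = hit in primary screen, with calcium signal over 5 SD above buffer well mean in both duplicates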;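 also: counter screen cells carry the mu-opioid receptor alone and lack TRPC4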). To be noted: Fluo-4 calcium fluorescence, at 10 µM; stronger effect = higher value.
Test [17] in a line: calcium flux enhancement in mu-opioid HEK293 cells, confirmation, counter-screen for TRPC4 allosteric potentiator project, cell-based, HEK293 mu-opioid receptor line (AID 449724;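 active = calcium signal rise more than 3 SD above the low-dose agonist control mean, in both duplicate plates and the primary screen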;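 also: HEK293 cells carrying mu-opioid receptor only with no TRPC4 channel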). To be noted: Fluo-4 calcium flux, at 10 µM, compound added before EC20 DAMGO stimulus; stronger effect = higher value.
Test [18] in a line: thallium flux activation in parental CHO cells, counter-screen for KCNQ1 potentiator project (AID 493006;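 active = duplicate-averaged activation above buffer control mean plus 5 SD of those controls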;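 as to activation: fluorescence ratio of max minus min over baseline after K+ and Tl+ depolarization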). To be noted: parental CHO-K1 cells, FluxOR thallium flux, at 10 µM; stronger effect = higher value.
The target in test [19] is Potassium voltage-gated channel subfamily KQT member 1 (Homo sapiens) (UniProt P51787). Put plainly: KCNQ1 potassium channel potentiators, confirmation, FluxOR thallium flux, CHO cells, duplicates (AID 493007;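 active = potentiation averaged over duplicate wells exceeding buffer-only control mean by more than 3 SD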;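 as to outcome: cells depolarized by a potassium plus thallium sulfate stimulus after compound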;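 as to potentiation: 0% = buffer-only wells and 100% = R-L3 activator control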). To be noted: KCNQ1 cell line, FluxOR thallium flux fluorescence, at 10 µM; stronger effect = higher value, % of reference activator effect, buffer zero.
The target in test [20] is Potassium voltage-gated channel subfamily KQT member 2 (Rattus norvegicus) (UniProt O88943). Put plainly: rat KCNQ2 channel potentiation, selectivity assay for KCNQ1 potentiator project, KCNQ2-CHO-K1 cells (AID 493009;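 active = mean duplicate potentiation above the buffer control mean plus 5 SD of buffer wells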;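 also: assay conditions were tuned for KCNQ1 rather than KCNQ2 modulators; signal is max minus min fluorescence divided by baseline after thallium stimulus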). To be noted: FluxOR thallium flux fluorescence, at 10 µM; stronger effect = higher value, scaled: buffer 0, activator control 100.
Sequence of Potassium voltage-gated channel subfamily KQT member 2 (Rattus norvegicus) (O88943 whole entry, looked up): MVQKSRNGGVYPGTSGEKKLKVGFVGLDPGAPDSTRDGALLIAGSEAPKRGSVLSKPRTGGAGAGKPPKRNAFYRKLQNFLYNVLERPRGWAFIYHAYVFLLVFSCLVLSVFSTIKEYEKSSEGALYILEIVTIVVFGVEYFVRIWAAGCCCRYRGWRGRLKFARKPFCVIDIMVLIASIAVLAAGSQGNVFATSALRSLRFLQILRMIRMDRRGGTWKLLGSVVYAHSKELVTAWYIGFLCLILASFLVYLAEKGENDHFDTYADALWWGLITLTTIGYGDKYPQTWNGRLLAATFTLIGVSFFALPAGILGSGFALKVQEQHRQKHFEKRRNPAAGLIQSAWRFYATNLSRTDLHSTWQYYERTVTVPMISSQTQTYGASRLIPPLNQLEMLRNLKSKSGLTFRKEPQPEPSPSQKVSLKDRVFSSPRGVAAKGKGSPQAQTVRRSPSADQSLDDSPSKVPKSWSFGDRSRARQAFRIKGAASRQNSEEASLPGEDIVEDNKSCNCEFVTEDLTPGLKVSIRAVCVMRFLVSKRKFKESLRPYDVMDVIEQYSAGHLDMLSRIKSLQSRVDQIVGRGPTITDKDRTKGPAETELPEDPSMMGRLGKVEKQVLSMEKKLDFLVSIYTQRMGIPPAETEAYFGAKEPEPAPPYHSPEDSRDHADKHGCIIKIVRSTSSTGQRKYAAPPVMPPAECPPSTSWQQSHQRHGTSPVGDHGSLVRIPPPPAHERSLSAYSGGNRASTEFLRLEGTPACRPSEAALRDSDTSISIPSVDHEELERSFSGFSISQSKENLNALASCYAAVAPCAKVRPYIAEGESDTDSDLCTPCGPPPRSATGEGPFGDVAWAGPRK

Sequence of Potassium voltage-gated channel subfamily KQT member 1 (Homo sapiens) (P51787 whole entry, looked up): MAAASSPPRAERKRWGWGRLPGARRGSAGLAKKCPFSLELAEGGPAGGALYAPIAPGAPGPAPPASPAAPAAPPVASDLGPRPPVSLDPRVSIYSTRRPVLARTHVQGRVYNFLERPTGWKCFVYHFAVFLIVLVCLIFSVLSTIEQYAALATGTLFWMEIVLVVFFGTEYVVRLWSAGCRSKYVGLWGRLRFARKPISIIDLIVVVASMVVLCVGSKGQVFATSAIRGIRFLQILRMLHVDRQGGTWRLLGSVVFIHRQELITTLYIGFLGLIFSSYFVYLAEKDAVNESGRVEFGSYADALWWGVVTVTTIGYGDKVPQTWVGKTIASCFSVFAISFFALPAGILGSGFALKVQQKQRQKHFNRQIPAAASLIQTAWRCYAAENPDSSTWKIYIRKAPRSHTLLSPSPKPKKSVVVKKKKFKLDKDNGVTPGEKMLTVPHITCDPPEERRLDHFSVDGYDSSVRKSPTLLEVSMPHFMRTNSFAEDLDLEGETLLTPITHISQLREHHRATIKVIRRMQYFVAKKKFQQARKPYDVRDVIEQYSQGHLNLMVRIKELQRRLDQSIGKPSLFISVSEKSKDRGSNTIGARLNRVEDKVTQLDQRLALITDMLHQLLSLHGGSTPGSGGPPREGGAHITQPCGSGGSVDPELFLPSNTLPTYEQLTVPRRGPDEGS
Sequence of Short transient receptor potential channel 6 (Mus musculus) (Q61143 whole entry, looked up): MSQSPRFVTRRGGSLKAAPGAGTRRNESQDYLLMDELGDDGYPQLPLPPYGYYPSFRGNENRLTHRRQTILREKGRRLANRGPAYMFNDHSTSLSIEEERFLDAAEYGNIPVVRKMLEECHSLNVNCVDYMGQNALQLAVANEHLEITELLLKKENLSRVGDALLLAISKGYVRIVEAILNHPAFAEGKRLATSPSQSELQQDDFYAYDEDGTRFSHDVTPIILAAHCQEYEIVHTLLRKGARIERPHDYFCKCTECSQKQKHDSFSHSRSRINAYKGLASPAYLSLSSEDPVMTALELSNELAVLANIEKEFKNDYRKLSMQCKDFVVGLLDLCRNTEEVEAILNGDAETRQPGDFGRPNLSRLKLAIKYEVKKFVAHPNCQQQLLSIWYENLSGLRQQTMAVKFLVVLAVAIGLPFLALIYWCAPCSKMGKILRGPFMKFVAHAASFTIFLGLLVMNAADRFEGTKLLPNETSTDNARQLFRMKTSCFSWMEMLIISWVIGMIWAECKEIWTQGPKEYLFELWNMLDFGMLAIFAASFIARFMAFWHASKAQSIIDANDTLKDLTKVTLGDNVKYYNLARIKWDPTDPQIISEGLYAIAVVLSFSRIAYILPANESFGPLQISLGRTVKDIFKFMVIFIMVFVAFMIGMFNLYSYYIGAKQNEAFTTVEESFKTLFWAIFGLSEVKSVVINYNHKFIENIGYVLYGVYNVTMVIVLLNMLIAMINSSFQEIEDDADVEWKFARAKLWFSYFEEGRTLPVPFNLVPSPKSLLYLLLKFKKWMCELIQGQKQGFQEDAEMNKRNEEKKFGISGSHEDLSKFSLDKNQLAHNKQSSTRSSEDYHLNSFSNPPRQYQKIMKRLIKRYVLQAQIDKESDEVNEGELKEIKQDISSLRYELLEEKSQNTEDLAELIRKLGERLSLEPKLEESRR
Sequence of Short transient receptor potential channel 4 (Mus musculus) (Q9QUQ5 whole entry, looked up): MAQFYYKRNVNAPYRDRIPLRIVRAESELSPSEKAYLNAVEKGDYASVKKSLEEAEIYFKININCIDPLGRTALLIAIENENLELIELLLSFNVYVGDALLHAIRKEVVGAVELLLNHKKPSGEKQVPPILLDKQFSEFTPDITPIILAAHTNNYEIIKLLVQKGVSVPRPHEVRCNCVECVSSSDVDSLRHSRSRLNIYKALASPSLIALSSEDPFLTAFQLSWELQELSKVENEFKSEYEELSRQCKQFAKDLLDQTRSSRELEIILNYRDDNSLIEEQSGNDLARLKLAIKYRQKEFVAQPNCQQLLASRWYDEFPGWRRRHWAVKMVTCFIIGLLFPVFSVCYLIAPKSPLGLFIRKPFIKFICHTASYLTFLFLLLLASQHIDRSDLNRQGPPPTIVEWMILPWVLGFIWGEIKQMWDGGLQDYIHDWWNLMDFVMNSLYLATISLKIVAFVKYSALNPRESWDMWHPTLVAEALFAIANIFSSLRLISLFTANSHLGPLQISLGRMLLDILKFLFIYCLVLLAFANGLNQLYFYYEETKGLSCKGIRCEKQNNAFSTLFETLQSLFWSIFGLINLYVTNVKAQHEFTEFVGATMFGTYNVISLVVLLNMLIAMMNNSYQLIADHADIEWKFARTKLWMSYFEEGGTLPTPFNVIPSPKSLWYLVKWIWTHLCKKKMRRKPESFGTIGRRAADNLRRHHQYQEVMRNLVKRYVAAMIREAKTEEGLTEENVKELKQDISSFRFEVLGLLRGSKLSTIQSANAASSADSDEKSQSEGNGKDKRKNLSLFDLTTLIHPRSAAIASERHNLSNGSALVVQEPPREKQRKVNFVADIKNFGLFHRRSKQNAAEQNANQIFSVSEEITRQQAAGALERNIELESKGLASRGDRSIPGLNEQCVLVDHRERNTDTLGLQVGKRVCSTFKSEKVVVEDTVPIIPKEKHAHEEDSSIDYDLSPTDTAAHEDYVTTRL

On to `COc1ccc(NS(=O)(=O)c2ccc3ccccc3c2)c2ncccc12`, for which the outcome in test [1], in [2], in test [3], in test [4], in test [5] and in test [6] was inactive. In addition, the result in [7], in test [8], in [9], in [10], in test [11] and in [12] was inactive. For the same compound, the result in [13], in test [14], in [15], in [16], in [17] and in test [18] was inactive. The potentiation in test [19] was 49% (active); in test [20] it was 172% (active).
Consider `COCCn1c(SCC(=O)Nc2ccc(S(=O)(=O)N3CCOCC3)cc2)nc2ccccc21`, for which the outcome in test [1], in [2], in [3], in test [5], in [6] and in test [7] was inactive. Further, the result in [8], in test [9], in [10], in test [11], in [12] and in test [13] was inactive. Also, the result in test [14], in test [16] and in test [17] was inactive. The potentiation in test [4] is 12% (active); in test [15], 26.5% (active).
As to `O=C(O)c1ccc(N2CCN(C(c3ccccc3)c3ccccc3)CC2)c([N+](=O)[O-])c1`, the outcome in test [1], in [2], in test [3], in test [4], in test [5] and in test [6] was inactive. The result in test [7], in test [8], in [9], in test [10], in test [11] and in test [12] was inactive. The result in test [13], in test [14], in test [15], in [16] and in test [17] was inactive.
On to `CCCc1nc2oc3c(NCCCN(C)C)ncnc3c2c2c1CCCC2`, for which the outcome in test [1], in test [2], in [3], in test [4], in test [5] and in test [6] was inactive. The result in test [7], in [8], in test [9], in test [10], in [11] and in test [12] was inactive. Also, the result in test [13], in test [14], in test [15], in test [16], in [17] and in [18] was inactive. The outcome in [19] and in test [20] was inactive.
In the case of `CNC(=S)NNC(=O)c1cccn(Cc2cccc(C(F)(F)F)c2)c1=O`, the outcome in [1], in [2], in test [3], in test [5], in test [6] and in test [7] was inactive. Besides, the result in test [8], in [9], in [10], in test [11], in [12] and in test [13] was inactive. Besides, the outcome in [14], in test [15], in [16] and in test [17] was inactive. The potentiation in test [4] is 14% (active).
As for `O=C(O)CCCN1C(=O)/C(=C\c2ccc(-c3nc4ccccc4s3)o2)SC1=S`, the outcome in test [1], in test [2], in [3], in test [5], in test [6] and in test [7] was inactive. Moreover, the outcome in test [8], in test [9], in [10], in test [11], in [12] and in test [13] was inactive. In addition, the outcome in test [14], in [16], in test [17], in test [18], in test [19] and in test [20] was inactive. In addition, the figures for the potentiation in test [4] and in [15] were 10% (active) and 22.6% (active), respectively.
Consider `COc1cc(C2(c3ccc(O)c(OC)c3)C(=O)Nc3c(C)cc(Br)cc32)ccc1O`, for which the outcome in [1], in [2], in test [3], in [5], in test [6] and in test [7] was inactive. Also, the outcome in test [8], in [9], in test [10], in test [11], in test [12] and in test [13] was inactive. The result in test [14], in [16], in test [17] and in test [20] was inactive. Also, the figures for the potentiation in test [4], in [15] and in [19] were 22% (active), 71.7% (active) and 36.5% (active), respectively. Moreover, the activation in test [18] was 168% (active).
